Test [1] can be described thus: circadian clock period modulators, cell-based, LOPAC library, luminescence reporter (AID 2774).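 Further: values are relative to mean of DMSO wells on each plate.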 Particulars: circadian reporter cells, at 7 µM, actives lie on both sides.
In test [2] the test system is Hepatitis C virus NS3 helicase. Put plainly: HCV NS3 helicase inhibitors, primary screen, biochemical, fluorescence polarization, LOPAC1280 library (AID 687035; in the data active means inhibition above about 37%). Particulars: Purified HCV NS3 helicase, Cy5-dT15 ssDNA binding fluorescence polarization; stronger effect = higher value; concentration not given here.
The nature of test [3]: Cy5 fluorescence quenching or enhancement artefacts, artefact control for HCV NS3 helicase inhibitor project, biochemical, LOPAC1280 (AID 687037). Particulars: Cy5-DNA-NS3h complex fluorescence interference counterscreen.
A short description of test [4]: sensitizers of A549 cells to miR-34 induction, primary screen, imaging, A549 dox-inducible miR-34, nuclei and caspase counts (AID 1347080;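 active means compounds whose cell count with miR-34 switched on is under 0.7 times the count with it off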). As to conditions: A549 miR-34 inducible, Hoechst nuclei count, 48 h.
Test [5] is described as follows: phospholipid biosynthesis inhibitors in animal cells, primary screen, cell-based, LOPAC library, screen 4 (AID 1347384). Particulars: phospholipid biosynthesis inhibition screen, at 10 µM.
Test [6] in a line: viability rescue of complex I mutant cybrids, primary screen, cell-based, galactose medium, ATP luminescence (AID 1645843;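 active means z-score of at least 1.8 in each of two replicates, scored against plate mean and spread of sample wells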;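 further: positive z means more ATP and so rescue of galactose-driven cybrid death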). As to conditions: complex I mutant cybrid cells, 72 h, stronger effect = higher value.
[7] abbreviates: stronger effect = lower value, cell number ratio, induced over uninduced.
Where [8] appears, read: measured here: relative caspase fold change +Dox/-Dox.
Where [9] appears, read: measured here: total cells with miR-34 induction, stronger effect = lower value.
[10] abbreviates: measured here: total cells without miR-34 induction.

Active and inactive are the calls of the source. Unless noted, how the calls were made is not given here.

As for `Cc1cccc(C)c1OCC(N)C(C)C` (centres undefined), the period change in test [1] is -0.08 h (inactive). In addition, the inhibition (usually the drop in the measured response relative to a control, in per cent) in test [2] is -3% (inactive). Also, the fluorescence ratio (interference) in test [3] was 1 (inactive). The fold change in test [4] (setting [7]) is 1.09 (inactive); in test [4] (setting [8]) it was 0.766. Further, the cell count in test [4] (setting [9]) is 11200; in test [4] (setting [10]), 10300. Further, the result in test [5] was inactive. In test [6], the z-score was -0.425 (inactive).

For `COc1cccc2c1[C@@H]1CN(CCCCn3c(=O)[nH]c4c(sc5ncc(-c6ccccc6)nc54)c3=O)C[C@@H]1CO2`, the period change in test [1] was -0.035 h (inactive). For the same molecule, the inhibition in test [2] was -5% (inactive). The fluorescence ratio (interference) in test [3] was 0.9 (inactive). Moreover, the fold change is 1.07 (inactive) in test [4] (setting [7]) and 1.42 in test [4] (setting [8]). Further, the cell count in test [4] (setting [9]) amounted to 6250; in test [4] (setting [10]), 5860. Besides, in test [5], the molecule was called inactive. The z-score in test [6] was -1.02 (inactive).

Take `Cn1c(=O)c2[nH]c(-c3ccc(S(=O)(=O)O)cc3)nc2n(C)c1=O`: in test [1], the period change was -0.005 h (inactive). The inhibition in test [2] is 0% (inactive). In addition, the fluorescence ratio (interference) in test [3] is 1 (inactive). For the same molecule, the results for the fold change in test [4] (setting [7]) and in test [4] (setting [8]) were 1.01 (inactive) and 2.24, respectively. Also, the figures for the cell count in test [4] (setting [9]) and in test [4] (setting [10]) were 10100 and 10000, respectively. In test [5], the molecule was classed as inactive. Moreover, in test [6], the z-score is -0.23 (inactive).

On to `CCC1(O)CC2CN(CCc3c([nH]c4ccccc34)[C@@](C(=O)OC)(c3cc4c(cc3OC)N(C=O)C3[C@]45CCN4CC=C[C@@](CC)([C@@H](OC(C)=O)[C@]3(O)C(=O)OC)[C@H]45)C2)C1` (some centres undefined), for which the period change in test [1] was 0.81 h (active). For the same molecule, the inhibition in test [2] is 2% (inactive). Further, the fluorescence ratio (interference) in test [3] is 1 (inactive). In addition, the values for the fold change in test [4] (setting [7]) and in test [4] (setting [8]) were 1.3 (inactive) and 1.29, respectively. Moreover, the values for the cell count in test [4] (setting [9]) and in test [4] (setting [10]) were 1490 and 1140, respectively. Besides, the molecule was classed as inactive in test [5]. The z-score in test [6] is -0.935 (inactive).

For the molecule `CCCn1c(=O)c2[nH]c(-c3ccc(S(=O)(=O)O)cc3)nc2n(CCC)c1=O`, the period change in test [1] is -0.005 h (inactive). Moreover, the inhibition in test [2] is 0% (inactive). Also, the fluorescence ratio (interference) in test [3] was 1 (inactive). Besides, the fold change in test [4] (setting [7]) was 0.978 (inactive); in test [4] (setting [8]) it was 2.81. The cell count came out at 10100 in test [4] (setting [9]) and 10400 in test [4] (setting [10]). Moreover, in test [5], the molecule was classed as inactive. Moreover, in test [6], the z-score is 0.43 (inactive).

As for `Nc1ccc(N2C(=O)c3ccccc3C2=O)c(Cl)c1`, the period change in test [1] is 0.15 h (inactive). Besides, in test [2], the inhibition is 0% (inactive). Also, the fluorescence ratio (interference) in test [3] was 1 (inactive). Moreover, the fold change in test [4] (setting [7]) is 0.973 (inactive); in test [4] (setting [8]) it was 1.66. Also, the cell count in test [4] (setting [9]) came to 10200; in test [4] (setting [10]) it was 10500. Besides, the molecule was classed as inactive in test [5]. The z-score in test [6] is 0.45 (inactive).

Consider `CCCCCCC/C=C\CCCCCCCCC(=O)O`, for which, in test [1], the period change was 0.02 h (inactive). For the same molecule, the inhibition in test [2] is -4% (inactive). Besides, the fluorescence ratio (interference) in test [3] was 0.9 (inactive). Moreover, the fold change is 1.08 (inactive) in test [4] (setting [7]) and 0.494 in test [4] (setting [8]). The cell count was 10900 in test [4] (setting [9]) and 10100 in test [4] (setting [10]). The molecule was called inactive in test [5]. Further, the z-score in test [6] was 0.87 (inactive).

For the molecule `Fc1ccc(C(OCCCc2cnc[nH]2)c2ccc(F)cc2)cc1`, in test [1], the period change was 0.11 h (inactive). In addition, the inhibition in test [2] is -1% (inactive). In addition, in test [3], the fluorescence ratio (interference) is 1 (inactive). The fold change in test [4] (setting [7]) was 0.951 (inactive); in test [4] (setting [8]), 0.647. In addition, the cell count came to 8620 in test [4] (setting [9]) and 9060 in test [4] (setting [10]). The molecule was classed as inactive in test [5]. Further, the z-score in test [6] is -1.19 (inactive).

For `Nc1nc(Cl)nc2c1ncn2[C@@H]1O[C@H](COP(=O)(O)OP(=O)(O)OP(=O)(O)O)[C@H](O)C1O` (some centres undefined), in test [1], the period change was -0.055 h (inactive). The inhibition in test [2] was 37% (active). Besides, the fluorescence ratio (interference) in test [3] was 1 (inactive). Further, the results for the fold change in test [4] (setting [7]) and in test [4] (setting [8]) were 1.14 (inactive) and 1.19, respectively. Further, the cell count in test [4] (setting [9]) is 2920; in test [4] (setting [10]), 2560. For the same molecule, the molecule was called inactive in test [5]. Further, the z-score in test [6] was 0.235 (inactive).

For `C=C[C@H]1CN2CCC1C[C@H]2[C@H](O)c1ccnc2ccc(OC)cc12` (some centres undefined), the period change in test [1] was -0.145 h (inactive). The inhibition in test [2] was -2% (inactive). For the same molecule, the fluorescence ratio (interference) in test [3] is 1 (inactive). Besides, the figures for the fold change in test [4] (setting [7]) and in test [4] (setting [8]) were 1.04 (inactive) and 1.02, respectively. Moreover, the cell count in test [4] (setting [9]) worked out at 8290; in test [4] (setting [10]), 8000. Moreover, in test [5], the result was inactive. Further, the z-score in test [6] was -1.04 (inactive).

For the molecule `COc1cc(/C=C(\C#N)C(=O)c2ccc(O)c(O)c2)cc(I)c1O`, the period change in test [1] is 0.035 h (inactive). Moreover, in test [2], the inhibition is 37% (active). The fluorescence ratio (interference) in test [3] was 0.9 (inactive). The fold change is 0.957 (inactive) in test [4] (setting [7]) and 1.26 in test [4] (setting [8]). For the same molecule, the cell count is 9980 in test [4] (setting [9]) and 10400 in test [4] (setting [10]). The result in test [5] was inactive. The z-score in test [6] is 0.8 (inactive).
